# A selection: hits, their analogues and other compounds. The true share with any hit is near 1.6%.
# KCNQ2 block – rat KCNQ2 potassium channel inhibitors, primary screen, cell-based, CHO-K1, FluxOR thallium flux, B-score. 20 min; active compounds read low. AID 2156, 2009. Potassium voltage-gated channel subfamily KQT member 2 (Rattus norvegicus), O88943. B-score at 10 µM. 1.1% of 310,000 active;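 active = fluorescence ratio B-score at most minus 3 library SDs, with starting brightness B-score within 2 library SDs, cut at about -5.5 in these data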
# Target sequence (O88943 whole entry, looked up): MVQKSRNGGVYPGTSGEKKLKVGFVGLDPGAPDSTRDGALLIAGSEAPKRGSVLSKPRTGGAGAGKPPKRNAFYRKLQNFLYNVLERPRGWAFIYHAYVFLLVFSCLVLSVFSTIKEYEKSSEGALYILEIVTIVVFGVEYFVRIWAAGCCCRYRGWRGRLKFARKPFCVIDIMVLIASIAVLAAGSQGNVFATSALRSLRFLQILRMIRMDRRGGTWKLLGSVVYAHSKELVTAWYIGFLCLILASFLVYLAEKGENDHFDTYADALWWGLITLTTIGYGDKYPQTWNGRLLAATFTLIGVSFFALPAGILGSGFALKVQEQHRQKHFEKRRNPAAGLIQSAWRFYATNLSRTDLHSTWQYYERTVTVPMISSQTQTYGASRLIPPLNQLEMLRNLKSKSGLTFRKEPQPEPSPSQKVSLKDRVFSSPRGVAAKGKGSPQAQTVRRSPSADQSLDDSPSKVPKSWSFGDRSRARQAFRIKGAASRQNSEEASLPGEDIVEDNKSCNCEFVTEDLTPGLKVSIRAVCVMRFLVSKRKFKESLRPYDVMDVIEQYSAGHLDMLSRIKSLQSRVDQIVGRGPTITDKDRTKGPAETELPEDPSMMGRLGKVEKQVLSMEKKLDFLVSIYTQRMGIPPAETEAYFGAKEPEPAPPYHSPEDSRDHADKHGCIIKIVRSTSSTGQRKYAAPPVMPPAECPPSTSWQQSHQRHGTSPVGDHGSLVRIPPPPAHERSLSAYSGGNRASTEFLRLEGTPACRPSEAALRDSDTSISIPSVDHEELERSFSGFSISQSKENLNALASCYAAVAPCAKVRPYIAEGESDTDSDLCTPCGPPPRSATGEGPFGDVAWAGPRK
# KCNQ2 enhance – potentiators of rat KCNQ2 potassium channel | CHO-K1 KCNQ2, FluxOR thallium flux fluorescence; active compounds read high | B-score at 10 µM | 0.54% of 310,000 active | AID 2239, 2010;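 active = fluorescence ratio B-score at least 3 SD of library B-scores, with initial fluorescence B-score within 3 of them, cut at about 5.3 in these data; same plate scores as AID 2156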;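 also: B-score of peak minus minimum over baseline fluorescence ratio after K+ and Tl+ stimulus; positive B-score means potentiation of KCNQ2 with more thallium influx and brighter signal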
# Hits are given with their value; n = inactive; x = no result given.
SMILES,KCNQ2 block,KCNQ2 enhance
CCc1ccc(CN(C)C(=O)c2cc(=O)c3ccccc3o2)cc1,n,x
CCOC(=O)c1ccc(N2CCCCC2)c(NS(=O)(=O)c2ccc(C)cc2)c1,-7.31,n
c1ccc(-c2n[nH]c(-c3ccccn3)n2)nc1,n,n
O=C(c1ccc(F)cc1)C1CCN(C(=O)c2ccccc2F)CC1,n,n
CCCn1c(=O)c(C(=O)NCc2ccc3c(c2)OCO3)c(O)c2ccccc21,-5.9,n
CCC1CCCCN1C(=O)CCS(=O)(=O)c1ccccc1 (configuration not stated),n,x
c1ccc(Nc2nc(-c3ccccn3)cs2)cc1,n,n
CCOc1ccccc1NC(=O)c1cc(CC(C)C)oc1C,-6.2,n
O=C(NC(=S)N1CCN(Cc2ccc3c(c2)OCO3)CC1)c1ccc(Cl)cc1,n,8.94
Cc1ccc(S(=O)(=O)N(C)c2c(C)ccc(S(=O)(=O)N3CCN(C)CC3)c2C)cc1,n,x
Oc1c(Br)cc(Br)cc1C=NCc1ccc(F)cc1,n,11
CC1CN(c2ccccc2)CCN1C(=O)c1cc(COc2c(F)cccc2F)on1 (configuration not stated),n,n
O=C(NC(=S)N1CCN(c2ccc(Cl)cc2[N+](=O)[O-])CC1)c1ccco1,n,x
Cc1nnc(C)n1/N=C/c1cc(Br)ccc1O,n,x
COc1ccc(C(c2nnnn2Cc2ccccc2)N2CCN(c3nc4ccccc4s3)CC2)cc1OC (configuration not stated),n,x
CSCCC(NS(=O)(=O)c1ccc(C)cc1)C(=O)N1CC=C(c2ccccc2)CC1 (configuration not stated),n,n
CC(OC(=O)c1ccc(-c2ccc(O)cc2)cc1)C(=O)NC1CCCCC1C (configuration not stated),n,x
Nn1c(COc2ccccc2F)nnc1SCC(=O)NC1CC1,n,n
CCOc1ccc2ccccc2c1CNc1nnnn1C,-6.01,n
O=C(O)c1ccc(S(=O)(=O)N(Cc2ccccc2)C2CCCCC2)cc1,n,x
O=C(NNC(=O)c1cc(-c2ccncc2)nc2ccccc12)Nc1ccc(F)cc1,n,n
C=CCn1c(/N=C/c2ccc(OC)cc2)nc2ccccc21,n,n
COc1ccc(OC)c(NC(=O)c2c3c(nc4ccccc24)CCC3)c1,-6.1,n
Oc1cc2c(cc1CN1CCN(c3cccc(C(F)(F)F)c3)CC1)CCC2,-7.26,n
COCCN(C(=O)COC(=O)Cc1coc2cc3c(cc12)CCC3)c1c(N)n(Cc2ccccc2)c(=O)[nH]c1=O,n,x
SMILES,KCNQ2 block,KCNQ2 enhance
CCOC(=O)C(C)CC(C)C(=O)N1CCOCCOCCN(C(=O)C(C)CC(C)C(=O)OCC)CCOCC1 (configuration not stated),n,n
Nc1nonc1-n1nnc(C(=O)N/N=C/c2ccccc2Br)c1CN1CCCC1,n,x
CC1=C(C(=O)Nc2ccccc2)C(c2ccco2)C(C#N)=C(SCc2ccccc2)N1 (configuration not stated),-6.52,n
Nc1c(C(=O)N2CCCCCC2)oc2ccccc12,n,n
COC(=O)CCC(=O)NC(=S)Nc1ccc(S(=O)(=O)Nc2cc(OC)nc(OC)n2)cc1,-6.4,n
CCN1CCN(S(=O)(=O)c2ccc(Cl)c(C(=O)Nc3ccccc3N3CCOCC3)c2)CC1,n,x
CSCCC(NS(=O)(=O)c1ccccc1F)C(=O)OCc1ccccc1Cl (configuration not stated),-6.2,n
COc1ccc(Br)cc1/C=C/C(=O)NC(=S)Nc1ccc(CN2CCOCC2)cc1,-6.33,n
COc1ccc(CN2C(=NC(=O)C3CCCO3)SC3CS(=O)(=O)CC32)cc1OC (configuration not stated),n,x
CCOC(=O)c1ccc(N2CCN(c3ccccc3F)CC2)c(NC(=O)Nc2ccccc2)c1,-6.34,n
CCOC(=O)c1cc2c(=O)n3ccccc3nc2n(Cc2ccco2)c1=NC(=O)c1cccnc1,-7.1,n
CCn1c(COc2ccc(OC)cc2)nc2ccccc21,n,x
O=C(Nc1ccc2nc3n(c(=O)c2c1)CCCC3)c1cncc(Br)c1,n,x
Cc1ccc(C)c(NC(=S)N(Cc2ccco2)C(C)c2cccs2)c1 (configuration not stated),n,x
Cc1c(C)c2ccc(OCC(=O)NCCN3CCOCC3)c(C)c2oc1=O,n,n
CCN(CC)S(=O)(=O)c1cc(-c2nnc(-c3ccc(Br)cc3)o2)ccc1Br,-7,n
Cc1ccc(C(=O)Nc2ccncc2)c(C)c1,n,n
Cc1nc2sccc2c(=O)n1N,n,n
Cc1ccc(S(=O)(=O)c2cc(C)cc(S(=O)(=O)Nc3ccc(C(=O)O)cc3)c2C)cc1,n,n
Cc1ccc(S(=O)(=O)Nc2cccc3cccnc23)cc1,n,x
O=C(CSc1nnc(Cc2cccs2)n1CCc1ccccc1)N1CCCc2ccccc21,-6.5,n
Cc1ccc(S(=O)(=O)CCN2C=CC(C(F)(F)F)=NCC2)cc1,n,n
CCCCOc1ccc(OCCNC(=O)c2ccco2)cc1,n,x
CN(C1CCCCC1)S(=O)(=O)c1cccc2nsnc12,n,n
Cc1ccc(N/C=C2\C(=O)C3(C)CCC2C3(C)C)cc1C (configuration not stated),-6.5,n
SMILES,KCNQ2 block,KCNQ2 enhance
Cc1ccc(NC(=O)c2cc(-c3ccccc3)nn2-c2ccccc2)c(Br)c1,n,x
CCN1CCN(Cc2ccc(NC(=O)c3ccc(C)c(NC(=O)C(=O)c4c[nH]c5ccccc45)c3)cc2C(F)(F)F)CC1,-7.8,n
CN(C)/C=C1\C(=O)Oc2ccccc2C1=O,n,n
O=C(O)C1CCCN1C(=O)NC1CCCCC1 (configuration not stated),n,n
CCCC1c2ccc(C)n2CCN1C(=O)Nc1ccccc1Cl (configuration not stated),-7.2,n
CC1(C)CC2CC(C)(CN2Cc2c(O)ccc3ccccc23)C1 (configuration not stated),n,x
CCOC(=O)N1CCC(NC(=O)c2oc3c(C)c(C)ccc3c2C)CC1,-5.7,n
CCOC(=O)c1c(NC(=O)C2c3ccccc3Oc3ccccc32)sc(C(C)=O)c1C,-5.7,n
COc1ccccc1/C=C1\Oc2cc(OC(=O)N3CCOCC3)ccc2C1=O,n,x
Cc1ccc(S(=O)(=O)CCC(=O)OCc2nc(N)nc(Nc3ccccc3C)n2)cc1,n,n
O=C(CCCNC(=O)/C(=C/c1ccc(F)cc1)NC(=O)c1ccccc1)OCc1ccccc1,n,x
COc1cc([N+](=O)[O-])ccc1NC(=O)NCC1CCN(Cc2ccc(Cl)cc2)CC1,-6.1,n
COc1cccc(CN=C2Nc3ccccc3CS2)c1,n,x
Cc1cc(NC(=O)CSc2nnc(C)n2C)no1,n,x
O=C(c1cc2cc(Cl)ccc2[nH]1)N1CCN(Cc2ccc3c(c2)OCO3)CC1,n,x
CCOc1ccc(Cl)cc1CNCCCSc1ncccn1,n,x
O=C(CCN1CCOCC1)c1ccc(Cl)cc1,n,x
